About 83,000 compounds went through this panel and 20% of them were active in at least one assay; those are over-represented in the sample as a whole.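 In brief: 96-well plates, 48 h treatment, single concentration, percent growth endpoint.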 Values without a mark were called inactive. Active and inactive are the calls of the source. The calls were made as follows: active = growth percent below 10; inactive = the rest.

Test systems include NCI-H226 lung; NCI-H322M lung; HOP-62 NSCLC; NCI-H460 lung; HOP-92 NSCLC; NCI-H522 lung; A549/ATCC NSCLC; 786-0 renal; COLO 205 colon; DU-145 prostate.
Holding throughout (assay): NCI-60 one-dose screen, 48 h (100 = growth as untreated, 0 = no growth, -100 = all killed)
Holding throughout (conditions): 10 µM unless noted

Regarding `COc1ccc(-c2csc(N/N=C/c3c(-c4ccc(S(C)(=O)=O)cc4)nc4ccccn34)n2)cc1`, the growth in the assay with NCI-H226 lung is 115%; in the assay on NCI-H322M lung it was 106%; with HOP-62 NSCLC it was 121%; with NCI-H460 lung, 109%; with HOP-92 NSCLC it was 99.9%; in the assay with NCI-H522 lung, 104%. Besides, the growth with A549/ATCC NSCLC was 105%; in the assay with 786-0 renal it was 82.7%; with COLO 205 colon, 120%; with DU-145 prostate, 113%.
With `Cn1c(SCC(=O)c2cccs2)nc2ccccc2c1=O`, the growth is 91.9% in the assay with NCI-H226 lung; 102% with NCI-H322M lung; 85.9% in the assay on HOP-62 NSCLC; 98.7% with NCI-H460 lung; 87.3% in the assay on HOP-92 NSCLC; 87.8% with NCI-H522 lung. Further, the growth is 99.6% with A549/ATCC NSCLC, 98.6% with 786-0 renal, 111% in the assay on COLO 205 colon and 105% with DU-145 prostate.
Turning to `N#Cc1ccc(C(=O)CSc2nc(Nc3ccc(S(N)(=O)=O)cc3)c3ccccc3n2)cc1`, the growth with NCI-H226 lung was 105%; in the assay with NCI-H322M lung it was 107%; in the assay on HOP-62 NSCLC, 99.2%; in the assay with NCI-H460 lung, 111%; in the assay on HOP-92 NSCLC it was 111%; in the assay with NCI-H522 lung, 99.8%. In addition, the growth with A549/ATCC NSCLC was 108%; with 786-0 renal it was 105%; with COLO 205 colon, 117%; in the assay on DU-145 prostate it was 107%.
For `O=C(CSc1nc2sc3c(c2c(=O)n1-c1ccc(Cl)cc1)CCCC3)N/N=C/c1ccc(F)cc1`, the growth in the assay with NCI-H226 lung was 113%; in the assay on NCI-H322M lung it was 104%; in the assay with HOP-62 NSCLC, 105%; with NCI-H460 lung, 81.4%; with HOP-92 NSCLC, 97.3%; in the assay with NCI-H522 lung, 100%. The growth in the assay on A549/ATCC NSCLC was 88.1%; in the assay with 786-0 renal, 98.9%; in the assay on COLO 205 colon, 117%; with DU-145 prostate, 82.1%.
On to `N#Cc1nc(-c2ccccc2)oc1N1CC[C@@H](CO)C1`, for which the growth in the assay with NCI-H226 lung was 94%; in the assay on NCI-H322M lung, 93.8%; in the assay with HOP-62 NSCLC, 102%; in the assay with NCI-H460 lung, 99.7%; in the assay with HOP-92 NSCLC, 98.5%; in the assay with NCI-H522 lung, 95.1%. The growth in the assay on A549/ATCC NSCLC is 101%; in the assay on 786-0 renal, 103%; with COLO 205 colon, 106%; in the assay on DU-145 prostate, 100%.
With `O=C(Oc1ccc2ccc(=O)oc2c1)c1ccc(Cl)cc1`, the growth is 104% in the assay with NCI-H226 lung; 99% in the assay with NCI-H322M lung; 108% in the assay with HOP-62 NSCLC; 103% in the assay with NCI-H460 lung; 95.2% in the assay with HOP-92 NSCLC; 105% with NCI-H522 lung. In addition, the growth is 94.2% in the assay with A549/ATCC NSCLC, 100% with 786-0 renal, 114% in the assay on COLO 205 colon and 108% in the assay on DU-145 prostate.
Consider `Cn1ccnc1C(=O)/C=C/c1ccc(NC(=O)Nc2ccc(Cl)cc2)cc1`, for which the growth with NCI-H226 lung was 81.9%; with NCI-H322M lung it was 95.1%; in the assay with HOP-62 NSCLC, 94.8%; with NCI-H460 lung, 59.6%; in the assay on HOP-92 NSCLC, 104%; with NCI-H522 lung it was 78.2%. In addition, the growth was 86.8% with A549/ATCC NSCLC, 56.8% with 786-0 renal, 95.9% with COLO 205 colon and 75.7% in the assay with DU-145 prostate.
Turning to `COC(=O)C(C)NS(=O)(=O)/N=C1\NC(=O)NC1=C(Cl)Cl` (stereo not given), the growth with NCI-H226 lung was 106%; in the assay with NCI-H322M lung, 102%; in the assay on HOP-62 NSCLC, 111%; with NCI-H460 lung, 113%; in the assay with HOP-92 NSCLC it was 107%; in the assay on NCI-H522 lung it was 101%. Besides, the growth is 105% in the assay on A549/ATCC NSCLC, 103% in the assay with 786-0 renal, 115% with COLO 205 colon and 109% with DU-145 prostate.
For the molecule `CCOC(=O)c1csc(NC(=O)CSc2nc3sc4c(c3c(=O)n2-c2ccc(Cl)cc2)CCCC4)n1`, the growth is 101% with NCI-H226 lung; 101% with NCI-H322M lung; 101% with HOP-62 NSCLC; 100% in the assay on NCI-H460 lung; 77.8% in the assay on HOP-92 NSCLC; 93.3% in the assay with NCI-H522 lung. Further, the growth in the assay on A549/ATCC NSCLC was 98.6%; in the assay on 786-0 renal, 103%; with COLO 205 colon, 133%; in the assay on DU-145 prostate, 107%.
Consider `CCCC(=O)NC(c1ccc(N(CC)CC)cc1)c1cc(C)c2cccnc2c1O` (stereo not given), for which the growth in the assay with NCI-H226 lung is 1.21% (active); in the assay with NCI-H322M lung, 27.8%; with HOP-62 NSCLC it was 17.4%; with NCI-H460 lung, 1.53% (active); in the assay with HOP-92 NSCLC, 46.4%; in the assay with NCI-H522 lung, 15.9%. Further, the growth in the assay on A549/ATCC NSCLC was 28.7%; in the assay on 786-0 renal, 0.0799% (active); in the assay on COLO 205 colon, 23.1%; in the assay with DU-145 prostate, 25.6%.
Turning to `O=C1Nc2ccccc2Oc2ccc(S(=O)(=O)CC3CO3)cc21` (stereo not given), the growth was 95.7% in the assay on NCI-H226 lung; 93.7% in the assay with NCI-H322M lung; 101% in the assay with HOP-62 NSCLC; 79.5% in the assay with NCI-H460 lung; 88.8% in the assay with HOP-92 NSCLC; 32.8% in the assay with NCI-H522 lung. The growth was 77.2% in the assay on A549/ATCC NSCLC, 98.1% in the assay on 786-0 renal, 50.1% in the assay with COLO 205 colon and 61.2% in the assay on DU-145 prostate.
Turning to `O=C1/C(=C/C2=Cc3ccccc3OC2)SC(=S)N1c1ccc(F)cc1`, the growth was 103% in the assay on NCI-H226 lung; 97.2% in the assay with NCI-H322M lung; 101% with HOP-62 NSCLC; 105% in the assay on NCI-H460 lung; 99.2% in the assay with HOP-92 NSCLC; 90.4% in the assay with NCI-H522 lung. Further, the growth in the assay on A549/ATCC NSCLC is 101%; in the assay with 786-0 renal it was 96.3%; in the assay with COLO 205 colon, 107%; in the assay on DU-145 prostate, 104%.
For `Nc1cc(-c2c[nH]c3ccccc23)nc2cc(-c3c[nH]c4ccccc34)nn12`, the growth with NCI-H226 lung was 67.3%; in the assay on NCI-H322M lung it was 80.8%; in the assay with HOP-62 NSCLC, 95.3%; with NCI-H460 lung, 4.94% (active); in the assay on HOP-92 NSCLC it was 72.5%; in the assay on NCI-H522 lung, 43%. In addition, the growth in the assay with A549/ATCC NSCLC is 58.3%; with 786-0 renal, 46.8%; in the assay on COLO 205 colon, 49.4%; in the assay with DU-145 prostate, 40.2%.
